Data taken from PMC7862700, “An all-to-all approach to the identification of sequence-specific readers for epigenetic DNA modifications on cytosine”.

Legend:
Assay in all cases: DAPPL (digital affinity profiling via proximity ligation, sequencing); 10 mM Tris-HCl pH 7.5, 50 mM NaCl, 1 mM DTT, 4% glycerol, room temperature, 30 min; GST-TFs on glutathione beads, 16-mer random dsDNA library, 0.1% formaldehyde crosslink after washing; high values mean tight binding
[1] = target: T1, FLI1 (Homo sapiens, UniProt Q01543 1-452); conditions: protein: recombinant; tags: N-terminal GST; dsDNA, one strand shown
T1 sequence: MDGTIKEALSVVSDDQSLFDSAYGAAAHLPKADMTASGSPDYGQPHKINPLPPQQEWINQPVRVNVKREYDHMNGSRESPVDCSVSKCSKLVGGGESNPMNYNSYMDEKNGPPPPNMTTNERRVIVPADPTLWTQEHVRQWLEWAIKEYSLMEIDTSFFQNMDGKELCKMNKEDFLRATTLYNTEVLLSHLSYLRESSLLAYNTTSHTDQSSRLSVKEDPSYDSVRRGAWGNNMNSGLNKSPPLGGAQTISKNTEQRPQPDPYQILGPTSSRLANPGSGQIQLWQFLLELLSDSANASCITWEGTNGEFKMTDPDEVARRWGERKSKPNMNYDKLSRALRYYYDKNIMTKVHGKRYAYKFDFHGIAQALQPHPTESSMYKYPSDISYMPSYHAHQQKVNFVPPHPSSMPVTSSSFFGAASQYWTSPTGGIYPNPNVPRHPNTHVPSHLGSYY
Outline: (§1)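 Pools were built from human transcription factors expressed in yeast as GST fusions, captured on glutathione beads and DNA-barcoded, along with a tag-only sample. Incubation with 200 nmole of a 16-mer random double-stranded DNA library lasted 30 min at room temperature in Tris/NaCl/DTT/glycerol buffer, and was followed by washing, 0.1% formaldehyde crosslinking, proximity ligation, PCR amplification and Illumina NextSeq500 sequencing. Binding signal is the quotient of each hexamer's read frequency for a factor and its frequency for the tag-only sample.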

[2] = target: T2, ELK1 (Homo sapiens, UniProt P19419 1-428); conditions: protein: recombinant; tags: N-terminal GST; dsDNA, one strand shown
T2 sequence: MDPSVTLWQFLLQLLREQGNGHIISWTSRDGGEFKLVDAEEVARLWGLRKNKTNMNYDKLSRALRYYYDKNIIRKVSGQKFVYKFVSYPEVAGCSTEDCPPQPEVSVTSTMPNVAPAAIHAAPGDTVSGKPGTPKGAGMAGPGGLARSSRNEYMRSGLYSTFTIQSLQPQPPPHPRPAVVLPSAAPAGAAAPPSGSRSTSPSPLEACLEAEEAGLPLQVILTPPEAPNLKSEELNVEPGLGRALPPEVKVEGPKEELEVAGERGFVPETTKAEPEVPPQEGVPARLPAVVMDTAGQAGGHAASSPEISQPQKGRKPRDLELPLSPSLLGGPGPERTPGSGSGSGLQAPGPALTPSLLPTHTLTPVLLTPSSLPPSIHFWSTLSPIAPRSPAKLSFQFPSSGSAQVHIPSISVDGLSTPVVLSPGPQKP
Outline: as §1

[3] = target: T3, GABPA (Homo sapiens, UniProt Q06546 1-454); conditions: protein: recombinant; tags: N-terminal GST; dsDNA, one strand shown
T3 sequence: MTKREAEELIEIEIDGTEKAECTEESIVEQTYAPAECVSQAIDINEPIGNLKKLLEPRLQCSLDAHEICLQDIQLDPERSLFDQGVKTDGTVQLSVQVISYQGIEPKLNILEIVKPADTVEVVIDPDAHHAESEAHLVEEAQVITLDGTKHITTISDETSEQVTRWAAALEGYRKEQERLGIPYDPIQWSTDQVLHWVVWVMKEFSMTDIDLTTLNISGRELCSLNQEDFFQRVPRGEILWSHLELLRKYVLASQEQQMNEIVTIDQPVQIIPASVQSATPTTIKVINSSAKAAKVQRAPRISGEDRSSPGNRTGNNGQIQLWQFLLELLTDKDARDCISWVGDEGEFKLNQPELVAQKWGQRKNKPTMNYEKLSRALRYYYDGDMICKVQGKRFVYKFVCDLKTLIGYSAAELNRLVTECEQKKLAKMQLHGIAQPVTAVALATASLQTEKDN
Outline: as §1

[4] = target: T4, ERG (Homo sapiens, UniProt P11308 1-479); conditions: protein: recombinant; tags: N-terminal GST; dsDNA, one strand shown
T4 sequence: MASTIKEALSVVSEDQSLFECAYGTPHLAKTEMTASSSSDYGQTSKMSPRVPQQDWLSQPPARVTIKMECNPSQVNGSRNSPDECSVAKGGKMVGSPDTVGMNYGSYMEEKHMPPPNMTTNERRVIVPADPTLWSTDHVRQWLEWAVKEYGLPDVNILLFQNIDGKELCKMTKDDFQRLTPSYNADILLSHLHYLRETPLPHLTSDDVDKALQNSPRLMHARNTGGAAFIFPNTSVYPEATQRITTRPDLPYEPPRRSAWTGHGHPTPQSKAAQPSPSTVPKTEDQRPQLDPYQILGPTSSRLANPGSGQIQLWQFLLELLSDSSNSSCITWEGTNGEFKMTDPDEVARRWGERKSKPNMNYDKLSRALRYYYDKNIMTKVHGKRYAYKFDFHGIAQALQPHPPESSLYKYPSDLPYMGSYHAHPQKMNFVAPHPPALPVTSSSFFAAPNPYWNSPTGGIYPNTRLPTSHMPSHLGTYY
Outline: as §1

[5] = target: ELF1 (Homo sapiens, UniProt P32519 1-619); conditions: protein: recombinant; tags: N-terminal GST; dsDNA, one strand shown
Chain of ELF1 (P32519 whole entry): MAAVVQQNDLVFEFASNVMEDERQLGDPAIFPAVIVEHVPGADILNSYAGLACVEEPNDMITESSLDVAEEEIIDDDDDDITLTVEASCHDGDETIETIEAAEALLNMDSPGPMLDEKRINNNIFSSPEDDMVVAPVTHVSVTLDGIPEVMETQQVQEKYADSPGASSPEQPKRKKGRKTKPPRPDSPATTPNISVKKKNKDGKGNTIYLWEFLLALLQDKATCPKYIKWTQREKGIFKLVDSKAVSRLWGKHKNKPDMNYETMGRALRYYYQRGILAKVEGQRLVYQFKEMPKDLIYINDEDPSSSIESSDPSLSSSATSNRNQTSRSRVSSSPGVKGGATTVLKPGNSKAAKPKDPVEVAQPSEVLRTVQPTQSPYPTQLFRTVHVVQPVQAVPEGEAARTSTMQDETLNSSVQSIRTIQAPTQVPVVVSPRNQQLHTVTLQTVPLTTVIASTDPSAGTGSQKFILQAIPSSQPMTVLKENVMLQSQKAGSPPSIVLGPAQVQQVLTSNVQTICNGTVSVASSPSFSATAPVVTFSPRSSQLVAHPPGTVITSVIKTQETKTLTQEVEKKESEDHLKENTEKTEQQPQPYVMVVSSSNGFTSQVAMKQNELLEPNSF
Outline: as §1

[6] = target: T5, EHF (Homo sapiens, UniProt Q9NZC4 1-300); conditions: protein: recombinant; tags: N-terminal GST; dsDNA, one strand shown
T5 sequence: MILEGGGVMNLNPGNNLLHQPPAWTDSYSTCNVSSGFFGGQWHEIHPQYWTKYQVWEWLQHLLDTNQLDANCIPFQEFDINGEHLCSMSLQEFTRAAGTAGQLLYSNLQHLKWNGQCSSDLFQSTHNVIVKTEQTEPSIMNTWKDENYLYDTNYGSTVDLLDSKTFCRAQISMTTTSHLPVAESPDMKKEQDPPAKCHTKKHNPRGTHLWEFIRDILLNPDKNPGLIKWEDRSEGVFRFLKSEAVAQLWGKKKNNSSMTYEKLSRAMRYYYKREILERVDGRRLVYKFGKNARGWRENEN
Outline: as §1

[7] = target: SPI1 (Homo sapiens, UniProt P17947 1-270); conditions: protein: recombinant; tags: N-terminal GST; dsDNA, one strand shown
Outline: as §1

[8] = target: SPIB (Homo sapiens, UniProt Q01892 1-262); conditions: protein: recombinant; tags: N-terminal GST; dsDNA, one strand shown
Chain of SPIB (Q01892 whole entry): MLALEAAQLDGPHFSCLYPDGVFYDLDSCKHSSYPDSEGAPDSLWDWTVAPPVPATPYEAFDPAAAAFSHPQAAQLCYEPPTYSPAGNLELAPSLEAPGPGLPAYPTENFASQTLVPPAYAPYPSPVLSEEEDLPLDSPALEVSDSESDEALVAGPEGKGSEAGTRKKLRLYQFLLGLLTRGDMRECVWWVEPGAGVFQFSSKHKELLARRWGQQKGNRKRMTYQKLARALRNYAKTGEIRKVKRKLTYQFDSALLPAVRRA
Outline: as §1

[9] = target: T6, ELK3 (Homo sapiens, UniProt P41970 1-407); conditions: protein: recombinant; tags: N-terminal GST; dsDNA, one strand shown
T6 sequence: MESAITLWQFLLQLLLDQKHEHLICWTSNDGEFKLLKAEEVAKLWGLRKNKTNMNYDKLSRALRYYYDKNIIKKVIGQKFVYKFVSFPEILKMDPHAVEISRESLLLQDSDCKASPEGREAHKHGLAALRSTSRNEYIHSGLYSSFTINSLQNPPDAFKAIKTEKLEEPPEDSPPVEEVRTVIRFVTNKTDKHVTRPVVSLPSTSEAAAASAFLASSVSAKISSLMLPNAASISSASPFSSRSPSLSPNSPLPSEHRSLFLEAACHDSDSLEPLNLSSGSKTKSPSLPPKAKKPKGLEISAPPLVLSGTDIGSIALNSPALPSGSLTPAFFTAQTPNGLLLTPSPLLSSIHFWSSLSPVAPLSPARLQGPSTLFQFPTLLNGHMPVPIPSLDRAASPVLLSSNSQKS
Outline: as §1

[10] = target: T7, FEV (Homo sapiens, UniProt Q99581 1-238); conditions: protein: recombinant; tags: N-terminal GST; dsDNA, one strand shown
T7 sequence: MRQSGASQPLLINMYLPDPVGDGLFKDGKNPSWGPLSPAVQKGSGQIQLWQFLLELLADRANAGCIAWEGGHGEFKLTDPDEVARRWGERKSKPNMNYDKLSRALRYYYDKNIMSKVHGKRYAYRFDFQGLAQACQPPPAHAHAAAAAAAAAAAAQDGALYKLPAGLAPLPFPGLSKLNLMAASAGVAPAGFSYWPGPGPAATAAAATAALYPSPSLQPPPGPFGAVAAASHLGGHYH
Outline: as §1

[11] = target: ETV5 (Homo sapiens, UniProt P41161 1-510); conditions: protein: recombinant; tags: N-terminal GST; dsDNA, one strand shown
Chain of ETV5 (P41161 whole entry): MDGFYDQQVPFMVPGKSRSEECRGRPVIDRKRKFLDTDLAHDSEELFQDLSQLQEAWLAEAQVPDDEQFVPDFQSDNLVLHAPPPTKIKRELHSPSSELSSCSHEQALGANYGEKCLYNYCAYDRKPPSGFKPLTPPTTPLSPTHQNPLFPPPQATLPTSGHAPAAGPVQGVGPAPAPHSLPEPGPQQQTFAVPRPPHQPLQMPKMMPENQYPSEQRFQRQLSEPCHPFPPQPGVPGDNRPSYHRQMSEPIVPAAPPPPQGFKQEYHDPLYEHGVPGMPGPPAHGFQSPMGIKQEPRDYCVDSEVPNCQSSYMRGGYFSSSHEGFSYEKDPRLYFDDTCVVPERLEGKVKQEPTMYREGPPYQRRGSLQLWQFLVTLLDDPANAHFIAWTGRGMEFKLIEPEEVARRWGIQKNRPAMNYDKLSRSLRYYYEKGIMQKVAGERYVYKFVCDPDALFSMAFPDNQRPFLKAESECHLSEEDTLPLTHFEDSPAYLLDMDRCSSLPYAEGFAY
Outline: as §1

[12] = target: HSF1 (Homo sapiens, UniProt Q00613 1-529); conditions: protein: recombinant; tags: N-terminal GST; chain copies: 3; dsDNA, one strand shown
Chain of HSF1 (Q00613 whole entry): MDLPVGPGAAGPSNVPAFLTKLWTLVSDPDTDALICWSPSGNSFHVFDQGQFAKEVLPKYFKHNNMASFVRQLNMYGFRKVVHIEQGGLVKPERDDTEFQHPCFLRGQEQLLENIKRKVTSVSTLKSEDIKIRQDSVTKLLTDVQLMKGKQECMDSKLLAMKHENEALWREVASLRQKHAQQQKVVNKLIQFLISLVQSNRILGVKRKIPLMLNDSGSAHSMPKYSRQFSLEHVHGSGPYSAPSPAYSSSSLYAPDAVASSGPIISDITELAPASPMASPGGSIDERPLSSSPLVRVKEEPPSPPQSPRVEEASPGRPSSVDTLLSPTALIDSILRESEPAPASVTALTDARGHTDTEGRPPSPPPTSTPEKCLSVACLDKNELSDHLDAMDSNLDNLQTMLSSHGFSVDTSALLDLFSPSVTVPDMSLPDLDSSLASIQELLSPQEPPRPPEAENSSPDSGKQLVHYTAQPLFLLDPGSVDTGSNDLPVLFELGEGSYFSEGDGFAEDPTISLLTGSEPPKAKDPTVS
Outline: as §1

[13] = target: T8, SPIC (Homo sapiens, UniProt Q8N5J4 1-248); conditions: protein: recombinant; tags: N-terminal GST; dsDNA, one strand shown
T8 sequence: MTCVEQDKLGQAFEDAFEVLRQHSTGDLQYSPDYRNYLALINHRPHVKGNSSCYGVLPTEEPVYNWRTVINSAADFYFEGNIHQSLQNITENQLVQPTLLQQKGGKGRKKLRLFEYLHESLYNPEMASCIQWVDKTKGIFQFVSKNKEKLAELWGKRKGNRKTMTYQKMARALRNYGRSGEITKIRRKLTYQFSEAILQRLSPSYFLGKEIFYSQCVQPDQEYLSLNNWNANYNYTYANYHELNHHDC
Outline: as §1

[14] = target: ELF4 (Homo sapiens, UniProt Q99607 1-663); conditions: protein: recombinant; tags: N-terminal GST; dsDNA, one strand shown
Chain of ELF4 (Q99607 whole entry): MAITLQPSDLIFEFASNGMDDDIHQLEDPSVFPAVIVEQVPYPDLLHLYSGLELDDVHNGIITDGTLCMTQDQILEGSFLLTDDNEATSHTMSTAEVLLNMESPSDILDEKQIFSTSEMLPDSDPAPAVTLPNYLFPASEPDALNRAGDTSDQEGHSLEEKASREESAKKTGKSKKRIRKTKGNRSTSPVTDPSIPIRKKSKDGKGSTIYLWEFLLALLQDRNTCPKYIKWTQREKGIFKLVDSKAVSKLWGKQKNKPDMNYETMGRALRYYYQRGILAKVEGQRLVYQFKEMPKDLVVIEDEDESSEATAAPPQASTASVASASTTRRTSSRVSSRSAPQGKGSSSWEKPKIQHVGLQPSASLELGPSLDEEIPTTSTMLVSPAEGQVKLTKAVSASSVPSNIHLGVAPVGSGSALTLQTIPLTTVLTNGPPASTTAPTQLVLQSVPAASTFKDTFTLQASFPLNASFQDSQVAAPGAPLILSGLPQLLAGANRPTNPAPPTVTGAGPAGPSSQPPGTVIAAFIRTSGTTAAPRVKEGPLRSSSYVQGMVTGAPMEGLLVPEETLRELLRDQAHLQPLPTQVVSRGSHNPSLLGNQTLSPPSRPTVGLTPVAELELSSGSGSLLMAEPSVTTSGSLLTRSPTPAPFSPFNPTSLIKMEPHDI
Outline: as §1

[15] = target: T9, ELK4 (Homo sapiens, UniProt P28324-2 1-405); conditions: protein: recombinant; tags: N-terminal GST; dsDNA, one strand shown
T9 sequence: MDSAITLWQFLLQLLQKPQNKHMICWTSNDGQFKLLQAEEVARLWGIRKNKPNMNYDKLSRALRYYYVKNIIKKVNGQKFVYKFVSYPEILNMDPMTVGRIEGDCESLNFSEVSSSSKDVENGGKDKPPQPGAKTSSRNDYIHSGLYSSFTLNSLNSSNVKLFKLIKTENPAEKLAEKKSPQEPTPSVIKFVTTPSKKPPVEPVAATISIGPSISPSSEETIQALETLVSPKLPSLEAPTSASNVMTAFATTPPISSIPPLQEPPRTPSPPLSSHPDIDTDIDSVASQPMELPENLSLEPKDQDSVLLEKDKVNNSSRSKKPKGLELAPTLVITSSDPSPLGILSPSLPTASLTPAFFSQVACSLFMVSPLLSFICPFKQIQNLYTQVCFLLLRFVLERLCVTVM
Outline: as §1

[16] = target: T10, ETV2 (Homo sapiens, UniProt O00321 1-342); conditions: protein: recombinant; tags: N-terminal GST; dsDNA, one strand shown
T10 sequence: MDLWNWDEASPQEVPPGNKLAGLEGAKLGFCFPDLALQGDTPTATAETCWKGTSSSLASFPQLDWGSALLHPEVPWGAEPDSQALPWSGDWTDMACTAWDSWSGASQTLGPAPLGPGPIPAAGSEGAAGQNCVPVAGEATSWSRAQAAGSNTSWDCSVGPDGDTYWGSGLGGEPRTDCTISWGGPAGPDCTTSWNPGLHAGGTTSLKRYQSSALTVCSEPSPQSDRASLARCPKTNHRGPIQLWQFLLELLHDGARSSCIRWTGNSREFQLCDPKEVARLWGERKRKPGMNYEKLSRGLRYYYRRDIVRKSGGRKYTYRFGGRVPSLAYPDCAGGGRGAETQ
Outline: as §1

[17] = target: T11, ELF3 (Homo sapiens, UniProt P78545 1-371); conditions: protein: recombinant; tags: N-terminal GST; dsDNA, one strand shown
T11 sequence: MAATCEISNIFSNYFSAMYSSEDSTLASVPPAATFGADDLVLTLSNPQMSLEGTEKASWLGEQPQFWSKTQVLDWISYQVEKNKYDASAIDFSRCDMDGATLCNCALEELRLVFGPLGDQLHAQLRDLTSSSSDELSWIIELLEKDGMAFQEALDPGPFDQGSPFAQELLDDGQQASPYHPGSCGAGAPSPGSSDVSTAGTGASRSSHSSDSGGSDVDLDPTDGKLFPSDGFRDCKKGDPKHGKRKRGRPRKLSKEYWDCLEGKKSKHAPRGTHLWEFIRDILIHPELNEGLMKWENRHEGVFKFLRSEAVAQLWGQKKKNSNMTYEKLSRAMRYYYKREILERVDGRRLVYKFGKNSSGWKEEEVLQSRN
Outline: as §1

[18] = target: CRX (Homo sapiens, UniProt O43186 1-299); conditions: protein: recombinant; tags: N-terminal GST; dsDNA, one strand shown
Chain of CRX (O43186 whole entry): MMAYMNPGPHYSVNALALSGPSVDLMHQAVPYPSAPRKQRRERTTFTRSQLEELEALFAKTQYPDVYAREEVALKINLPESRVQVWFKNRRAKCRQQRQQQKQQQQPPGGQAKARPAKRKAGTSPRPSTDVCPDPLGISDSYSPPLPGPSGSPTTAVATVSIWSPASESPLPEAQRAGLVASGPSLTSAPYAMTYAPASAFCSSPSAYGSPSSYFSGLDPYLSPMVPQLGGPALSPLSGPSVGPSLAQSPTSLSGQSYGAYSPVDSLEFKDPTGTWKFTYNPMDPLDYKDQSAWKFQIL
Outline: as §1

[19] = target: ETV1 (Homo sapiens, UniProt P50549 1-477); conditions: protein: recombinant; tags: N-terminal GST; dsDNA, one strand shown
Chain of ETV1 (P50549 whole entry): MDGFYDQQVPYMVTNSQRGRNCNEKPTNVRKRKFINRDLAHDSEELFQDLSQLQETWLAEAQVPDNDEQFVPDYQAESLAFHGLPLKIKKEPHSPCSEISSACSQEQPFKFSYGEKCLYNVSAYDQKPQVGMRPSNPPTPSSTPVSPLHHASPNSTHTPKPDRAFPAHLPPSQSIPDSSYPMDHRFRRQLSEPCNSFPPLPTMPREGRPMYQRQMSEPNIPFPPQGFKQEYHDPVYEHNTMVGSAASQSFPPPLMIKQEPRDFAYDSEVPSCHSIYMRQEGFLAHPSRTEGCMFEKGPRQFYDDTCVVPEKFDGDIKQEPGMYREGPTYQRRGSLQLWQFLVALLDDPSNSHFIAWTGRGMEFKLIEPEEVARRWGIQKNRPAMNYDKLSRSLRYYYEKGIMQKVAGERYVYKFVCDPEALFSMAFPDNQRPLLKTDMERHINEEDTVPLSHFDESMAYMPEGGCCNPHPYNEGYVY
Outline: as §1

CAGCTT
binding signal [1]: 1.2 fold enrichment (6-mer frequency, TF over GST control)
binding signal [2]: 1.27 fold enrichment (6-mer frequency, TF over GST control)
binding signal [3]: 1.22 fold enrichment (6-mer frequency, TF over GST control)
binding signal [4]: 1.2 fold enrichment (6-mer frequency, TF over GST control)
binding signal [5]: 1.26 fold enrichment (6-mer frequency, TF over GST control)
binding signal [6]: 1.22 fold enrichment (6-mer frequency, TF over GST control)
binding signal [7]: 1.19 fold enrichment (6-mer frequency, TF over GST control)
binding signal [8]: 1.2 fold enrichment (6-mer frequency, TF over GST control)
binding signal [9]: 1.3 fold enrichment (6-mer frequency, TF over GST control)
binding signal [10]: 1.2 fold enrichment (6-mer frequency, TF over GST control)
binding signal [11]: 1.17 fold enrichment (6-mer frequency, TF over GST control)
binding signal [12]: 1.43 fold enrichment (6-mer frequency, TF over GST control)
binding signal [13]: 1.01 fold enrichment (6-mer frequency, TF over GST control)
binding signal [14]: 1.19 fold enrichment (6-mer frequency, TF over GST control)
binding signal [15]: 1.24 fold enrichment (6-mer frequency, TF over GST control)
binding signal [16]: 1.36 fold enrichment (6-mer frequency, TF over GST control)
binding signal [17]: 1.19 fold enrichment (6-mer frequency, TF over GST control)
binding signal [18]: 1.9 fold enrichment (6-mer frequency, TF over GST control)
binding signal [19]: 1.16 fold enrichment (6-mer frequency, TF over GST control)
